HCV inh: blocks hepatitis C virus. Huh7.5.1 HCVcc-Cre infection, luciferase reporter, 44 h. Potency, µM (highest dose often 41.8 µM), inactives show at the top dose activity change, negative = inhibition, usual class: inhibitors. hit rate 3.4% among 340,000. AID 651820; active = well fitted inhibition curve with a large enough effect; inconclusive = small, poorly fitted or top-dose-only effect, or another doubt; inactive = no such curve, though single readings can be large or run the other way; note: potency is the fitted concentration of half-maximal effect
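Infectious HCV cell culture screen: compound-treated cells (1,000/well, pre-plated 4 h) are infected with HCVcc-Cre at roughly 0.5 moi and grown 44 h. Infection is quantified by luciferase signal after 15 min substrate incubation at room temperature.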
VACV mCherry inh: vaccinia inhibition (mCherry reporter); hit rate 0.63% among 310,000; Potency, µM (highest dose often 36.5 µM), for inactives: top-dose activity change, negative = inhibition, most hits filed as inhibitors; Vaccinia virus mCherry reporter infection, fluorescence; calls by dose curve; tested in A549 cells; note: potency is the fitted concentration of half-maximal effect; nearly all actives have a fitted effect of over 35% in size
HCMV inh: human cytomegalovirus inhibition. HFF cells, HCMV-luciferase reporter, 72 h; hits give low values. activity change, negative = inhibition, % at 57.5 µM. hit rate 4.5% among 410,000; in the data active = activity change below about -60%; inconclusive = no clear call, values can overlap the other calls; inactive = above about -39%
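Compounds were evaluated in HFFs infected with an HCMV luciferase reporter virus (MOI 1 PFU/cell). Luciferase in lysates collected 72 h post infection served as the replication measure.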
Vaccinia Venus: vaccinia inhibition (Venus reporter). Vaccinia virus Venus reporter expression, fluorescence. Potency, µM (doses to about 36.5 µM), for the others: at the top dose activity change, negative = inhibition, hits mostly inhibitors. hit rate 0.46% among 330,000; calls by dose curve; tested in A549 cells; note: potency is the fitted concentration of half-maximal effect; nearly all actives have a fitted effect of over 30% in size
MARV entry inh: Marburg virus entry inhibition; hit rate 1.8% among 300,000; AID 540276; Potency, µM (doses to about 37.8 µM), for the others: top-dose activity change, negative = inhibition, most hits filed as inhibitors; Marburg virus pseudotyped entry inhibition, cell reporter; calls by dose curve; tested in HEK293 cells; note: potency is the fitted concentration of half-maximal effect
Lassa entry inh: inhibitors of Lassa virus binding or cell entry; Potency, µM (series often up to 37.9 µM), without a hit: at the highest dose activity change, negative = inhibition, actives largely listed as inhibitors; hit rate 1.2% among 300,000; Lassa virus pseudotype entry inhibition, cell reporter; AID 540256; calls by dose curve; tested in HEK293 cells; note: potency is the fitted concentration of half-maximal effect; nearly all actives have a fitted effect of over 50% in size
* marks the source's active call; other numbers are inactive results; i = inactive; ? = inconclusive; · = no result shown; [ ] = another dose, or the depositor's remark. Compounds with a hit are over-represented: about 7.8% of the library has one in this group of screens. % is set by controls: 0 for no effect and ±100 for the full control effect.

SMILES	HCV inh	VACV mCherry inh	HCMV inh	Vaccinia Venus	MARV entry inh	Lassa entry inh
O=C(Nc1nc(-c2ccccn2)cs1)c1ccco1	?	2.5µM*	-13	?	?	?
CSc1nc2ccsc2c(=O)n1-c1ccccc1	-12%	i	-26	-16%	-22%[46.1 µM]	-7%[46.1 µM]
Cc1[nH]c2ccccc2c1C(c1c[nH]c2ccccc12)c1c(C)[nH]c2ccccc12	·	6%	·	11%	·	·
CCOc1ccc(C(=O)N/N=C(\c2ccccc2)c2ccccn2)cc1	10µM*	11µM*	-99*	?	?	7.1µM*
CC1CC1c1ccc(/C=C(\C#N)C(=O)Nc2ccc(Cl)cc2Cl)o1 (stereo not drawn)	?	-20%	-64*	3%	?	-6%
Cc1ccc(NC(=O)c2cccs2)cc1NC(=O)c1ccc(F)cc1	?	3%	113	4%	?	-8%[46.1 µM]
COc1cc(C(O)c2nc(-c3cc4ccccc4o3)cs2)ccc1F (stereo not drawn)	·	i	-77*	-17%	·	·
Cc1c(C(=O)Nc2ccc(Br)cc2)cnn1C	8%	-8%	118	-2%	8%	?
O=C(c1cccs1)N(CCN1CCCCC1)CC1CCCN(C2CCCC2)C1 (stereo not drawn)	?	·	11	·	·	·
COc1cc2ncnc(NCc3ccc(Cl)cc3)c2cc1OC	-18%	·	-78*	·	·	·
COc1cc2nc(N(C)C)c(CNCc3cccc4ccccc34)cc2c(OC)c1OC	·	i	·	-4%	·	·
COc1ccc2c3c(cccc13)C(=O)N(O)C2=O	?	-24%	-60*	?	-30%	-23%
CCc1ccc2[nH]c3nc(N/N=C/c4ccc(O)cc4O)nnc3c2c1	?	1.8µM*	-76*	-25%	3.5µM*	?
CCCN1CCN(CCNC(=O)Nc2ccccc2OCC)CC1	·	-11%	4	-4%	-6%[46.1 µM]	-8%[46.1 µM]
C=CC[n+]1c(-c2ccc(Cl)cc2Cl)csc1Nc1ccc(NC(C)=O)cc1	?	?	-94*	-10%	3.2µM*	2.8µM*
CCOc1ccc(NC(=O)c2cc(C)nc3c2c(C)nn3-c2ccc(C)cc2)cc1	·	-9%	27	-7%	·	?
CCc1ccc(C=O)cc1	·	-9%	·	-5%	·	·
CCOC(=O)C(NC(=O)CC(C)C)(Nc1sc(C)c(CC)c1C#N)C(F)(F)F (stereo not drawn)	-6%	-12%	-40	-9%	14%	-7%
Oc1cc(Nc2ccccc2)cc2cccnc12	·	·	-82*	·	·	·
CCn1c(=S)[nH]c2scc(-c3cccs3)c2c1=O	8%	-4%	-63*	-18%	-1%[46.1 µM]	-25%[46.1 µM]
CCOc1ccc(OCC(=O)Nc2ccc(S(N)(=O)=O)cc2)cc1	20%	·	?	·	?	4%
Nc1c(N=Nc2ccc([N+](=O)[O-])cc2)c(S(=O)(=O)O)cc2cc(S(=O)(=O)O)c(/C=C/c3ccccc3)c(O)c12	·	?	·	-9%	·	·
CCOC(=O)C1CCN(C(=O)c2ccc3c(c2)OCCO3)CC1	10%	·	0	·	·	·
Cc1cc(N)n2nc(C)c(-c3ccc(Cl)cc3)c2n1	11µM*	?	-32	?	?	-10%
COc1ccc(C(C(=O)NC2CCCCC2)N(C(=O)c2snc(C(N)=O)c2N)c2ccc(OC)cc2OC)cc1 (stereo not drawn)	8.9µM*	-12%	?	-10%	?	?
SMILES	HCV inh	VACV mCherry inh	HCMV inh	Vaccinia Venus	MARV entry inh	Lassa entry inh
Nc1ncc(S(=O)(=O)Nc2ccc(F)cc2F)cn1	·	-8%	38	-7%	·	2%[46.1 µM]
CO/N=C\CC(=O)Nc1ccc(Oc2ccccc2)cc1	4%	?	-70*	-10%	?	?
Cc1ccc(-c2onc(C)c2C)cc1S(=O)(=O)Nc1cccc(Cl)c1C	·	-28%	?	-27%	·	?
Cc1ccc(-c2[nH]nc(N)c2N=Nc2ccccc2C)cc1	?	?	-65*	?	8.2µM*	?
Cc1ccc(NC(=O)Cc2c(C(=O)O)c(C)cn2C)cc1Cl	·	-10%	14	-3%	·	5%[46.1 µM]
Cc1ccc(/C([O-])=C(/C(=S)NCc2ccc3c(c2)OCO3)[n+]2ccc(N(C)C)cc2)c(C)c1	6%	-8%	-70*	-25%	-3%[14.2 µM]	?
CCc1ccc(CNC(=O)c2cnc(N3CCCCC3)c3ccccc23)cc1	·	1%	-5	-7%	·	?
CCCN1C/C(=C/c2ccc3c(c2)OCO3)C(=O)/C(=C/c2ccc3c(c2)OCO3)C1	?	?	3	?	?	?
COc1ccc2c(c1)[C@@H](NC(=O)OCc1ccccc1)[C@H](C)[C@@H](c1ccccc1)N2	·	·	13	·	·	·
CCOC(=O)c1c(C)[nH]c(C(=O)OCC(=O)Nc2sccc2C(N)=O)c1C	2.8µM*	-16%	-68*	?	2.2µM*	?
O=C(Nc1nc(-c2ccccn2)cs1)c1ccc(Br)s1	2.2µM*	·	-99*	·	?	?
COc1ccc(Nc2nc(-c3ccccc3)nc3ccccc23)cc1	?	-12%	?	-26%	?	33%[46.1 µM]
Fc1ccccc1N=C1NN=C(c2ccccc2)CS1	?	-18%	-98*	?	11µM*	?
COc1ccc(NC(=O)CSc2ccc3ccccc3c2)cc1S(=O)(=O)N1CCCCC1	5µM*	-23%	-82*	?	?	?
Cc1ccc(CNc2ncnc3cc(Cl)ccc23)cc1	11µM*	·	?	·	·	·
Cc1ccc(C)c(N2CCN(C(=O)Cn3c(-c4cccs4)cc4ccccc43)CC2)c1	·	-14%	5	-16%	·	?
COc1cccc([C@@H]2Oc3ccc(Br)cc3C(=O)[C@@H]2OC(=O)N[C@H]2CCCc3ccccc32)c1	·	·	·	·	-11%[14.2 µM]	·
COC(=O)c1cc(S(=O)(=O)NCC2CCN(Cc3ccc(F)cc3)CC2)c[nH]1	-6%	-24%	0	-12%	0%[46.1 µM]	8%[46.1 µM]
COc1cc(C)c(Cl)cc1S(=O)(=O)NCc1ccncc1	-2%	·	·	·	1%	·
COc1ccc(-c2noc(-c3cccnc3N3CCN(c4ccc(OC)cc4)CC3)n2)cc1	·	-26%	1	-12%	3%[46.1 µM]	13%[46.1 µM]
Cc1ccc(-c2nc3cccnc3o2)cc1NC(=O)COc1ccc(C(C)(C)C)cc1	?	·	-29	?	?	10µM*
O=c1c2ccccc2nnn1CSc1nnc(COc2ccc(Cl)cc2)n1Cc1ccco1	?	·	-60*	·	-1%	-21%
O=C(CN(c1cc(C(F)(F)F)ccc1Cl)S(=O)(=O)c1ccccc1)NCCc1ccccc1	·	-16%	-70*	-20%	-6%[46.1 µM]	-2%[46.1 µM]
Cc1cc2oc(C(=O)Nc3c(C(=O)Nc4ccccc4)oc4ccccc34)cc(=O)c2cc1C	·	-8%	22	8%	19%[46.1 µM]	?
CCCCCCNC(=O)O[C@H]1Cn2c(=O)ccc(=O)n2[C@@H]2CN(S(=O)(=O)c3ccc(C)cc3)C[C@]12O	·	?	-89*	10µM*	·	·

High-throughput results from PubChem BioAssay.
